Assay results from PubChem BioAssay (NCI).
About 83,000 compounds went through this panel and 20% of them were active in at least one assay; those are over-represented in the sample as a whole.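 Values shown are percent growth following 48 h exposure of cells in 96-well plates to a single concentration of compound; below 10 was considered active.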 Values without a mark were called inactive. The source made the active and inactive calls.

Each molecule was assayed on MOLT-4 leukemia (assay: NCI-60 one-dose screen, 48 h (100 = growth as untreated, 0 = no growth, -100 = all killed)). Settings: 10 µM unless noted.
Method: Growth inhibition of the MOLT-4 human tumor cell line is measured as a screen for anti-cancer activity. Cells are grown in 96 well plates and exposed to the test compound for 48 hours. Compounds are tested at a single concentration, which is 10^-5 M for most compounds. The reported endpoint is percent growth (GI% or GIPRCNT), where numbers from 0 - 100% represent growth inhibition, and numbers from -100% - 0 represent cell death. For example, a value of 40 represents 60% growth inhibition. A value of 0 means no net growth occurred over the course of the experiment. A value of -40 indicates 40% of cells at the beginning of the experiment died by the end of the experiment. A value of -100 means all cells are dead at the end of the experiment.
NCI-60 Human Tumor Cell Lines Screen was performed using the standard one-dose NCI protocol, which is described in more detail at https://dtp.cancer.gov/discovery_development/nci-60/default.htm.
Compounds with GIPRCNT values below 10 were considered active. Activity score was based on GIPRCNT using the following formula: […]
Score is 0 for GIPRCNT values of 100 or above, 50 for GIPRCNT values of 0, and 100 for GIPRCNT values of -100.

With C#CCC(C(=O)OCC)C(=O)OCC as the molecule, how does the growth read?
Its growth is 100%.

With CC(C)C1=NOC(=O)C1=Cc1cn(-c2ccco2)nc1-c1ccccc1 as the molecule, how does the growth read?
Its growth is 20.7%.

For O=[N+]([O-])c1cc([N+](=O)[O-])c(C(F)(F)F)cc1NN=C(c1ccc(O)cc1)c1ccc(O)cc1, which growth is on record?
Its growth is 107%.

For COc1cc(NN=C(c2ccc(O)cc2)c2ccc(O)cc2)c([N+](=O)[O-])cc1[N+](=O)[O-], which growth is on record?
The growth was 94.6%.

O=C1Nc2ccccc2/C1=C/C(=O)c1ccc(N2CCCC2)cc1 was tested. Which growth did it give?
Its growth is 3.55% (active).

Which growth does the source give for CCOC(=O)c1nn(C2CCCCO2)c2ccc(NC(=O)Cn3nnc4ccccc43)cc12 (stereo not given) here?
The growth was 95.9%.

How did the growth turn out when CCOc1cc(/C=N\NC(=O)N/N=C/c2ccc(O)c(OCC)c2)ccc1O was run?
Its growth is 31.1%.

Which growth does the source give for O=C1/C(=C\c2cccn2Cc2ccccc2)c2ccccc2N1c1c(Cl)cccc1Cl here?
Its growth is 86.6%.

With Cc1nc(-c2ccccc2)sc1CC#N as the molecule, how does the growth read?
Its growth is 93.5%.

Which growth does the source give for CCNc1cc2c(cc1Br)-c1ccccc1C2=O here?
Its growth is 98.3%.

With COc1cc(-c2nc(SCCC(C)C)nc(Nc3ccc(S(N)(=O)=O)cc3)c2C#N)cc(OC)c1OC as the molecule, how does the growth read?
Its growth is 1.98% (active).

Fc1ccc(NC(=S)c2ccccc2)cc1 was tested. Which growth did it give?
Its growth is 99.9%.

For O=C(NCCCNC(=O)OCc1ccc2c(Br)cc(Br)c(O)c2n1)OCc1ccc2c(Br)cc(Br)c(O)c2n1, which growth is on record?
Its growth is 0.977% (active).

For CCCCCC1CCCCN1C(=O)OCCCC (stereo not given), which growth is on record?
Its growth is 99.5%.

For CC(C)CCSc1nc(N)nc2nc[nH]c12, which growth is on record?
Its growth is 116%.

How did the growth turn out when Cc1cccc(C[C@H](NC(=O)Nc2ccc(Cl)cc2F)C(=O)N[C@@H]2C(=O)N3C[C@H](OC(=O)CCN(C)C)C[C@H]3C(=O)N3CCCC[C@H]3C(=O)N[C@@H](C)C(=O)N3C[C@H](C)C[C@H]3C(=O)O[C@H]2C)c1 was run?
Its growth is 27.8%.

COc1ccc(C2NC(=O)C(C#N)c3c2sc2c(F)cccc32)cc1 (stereo not given) was tested. Which growth did it give?
The growth was 49.1%.

With C=C(C)[C@@H]1CC[C@]2(C(=O)NCCNCCNCCN)CC[C@]3(C)[C@H](CC[C@@H]4[C@@]5(C)CCC(=O)C(C)(C)[C@@H]5CC[C@]43C)[C@@H]12 as the molecule, how does the growth read?
The growth was -16.3% [100 µM] (active).

CC(C)(C)c1cc(C(=O)N2CCC(C(=O)NCCN)CC2)cc(C(C)(C)C)c1 was tested. Which growth did it give?
Its growth is 98.5%.

O=C1CC(c2ccc3c(c2)OCO3)Nc2ccccc21 (stereo not given) was tested. Which growth did it give?
Its growth is 62.7%.

For O=S(=O)(NCc1ccccc1)c1ncnc2nc[nH]c12, which growth is on record?
Its growth is 93.3%.

Which growth does the source give for N#C/C(C(=O)c1ccccc1)=C1/C(=O)Nc2ccc(Br)cc21 here?
The growth was 101%.

How did the growth turn out when O=[N+]([O-])c1cc(CCl)ccc1OCCBr was run?
Its growth is 109%.

Which growth does the source give for O=C(Nc1ccc(CN2CCOCC2)c(C(F)(F)F)c1)c1nc2ccc3[nH]ncc3c2c2c1CCCC2 here?
Its growth is 76.3%.

Which growth does the source give for C/C=C/C1OC23CCCCC2C(C#N)(C(=N)O3)C1(C#N)C#N (stereo not given) here?
The growth was 95%.

COc1ccc(N(c2nc(-c3ccc([N+](=O)[O-])cc3)cs2)C(C)C)cc1 was tested. Which growth did it give?
Its growth is 68.5%.

With Cc1ccccc1OC(=O)c1cccc(Cl)c1 as the molecule, how does the growth read?
Its growth is -16.3% (active).

CCN1c2ccccc2C(Cl)(c2ccc(N(C)C)cc2)c2ccccc21 was tested. Which growth did it give?
The growth was 65.6%.

N#Cc1c(N2CCOCC2)nc(=S)[nH]c1-c1ccco1 was tested. Which growth did it give?
Its growth is 64.5%.

C[n+]1cccc(NC(=O)c2ccc3ccc4ccc(C(=O)Nc5ccc[n+](C)c5)nc4c3n2)c1 was tested. Which growth did it give?
Its growth is 71.5%.

Which growth does the source give for O=C(Nc1cc(-c2cccnc2)nc(NCCCN2CCOCC2)n1)c1cc(Br)cc(C(F)(F)F)c1 here?
Its growth is 45.1%.

With COc1ccc(C2CC(c3ccc4ccccc4c3)=NN2c2nc(O)c(C3=c4cc(OC)ccc4=NC3=O)s2)cc1 (stereo not given) as the molecule, how does the growth read?
Its growth is -13.2% (active).

With COc1cc(NCc2cn(-c3ccc(C(=O)O)cc3)nc2-c2ccc(C(=O)O)cc2)cc(OC)c1OC as the molecule, how does the growth read?
Its growth is 110%.

Which growth does the source give for O=C(CCNCc1ccccc1)c1ccccc1 here?
The growth was 109%.

How did the growth turn out when C=C(C)[C@@H]1CC[C@]2(C(=O)NCCCCCCN(CCCN)CCCN)CC[C@]3(C)[C@H](CC[C@@H]4[C@@]5(C)CC[C@H](OCCCN)C(C)(C)[C@@H]5CC[C@]43C)[C@@H]12 was run?
Its growth is 10.1% [100 µM].

Which growth does the source give for CC(C)(C)c1cc(C(=O)Nc2cc3ccccc3cc2C(=O)NCCN)cc(C(C)(C)C)c1 here?
The growth was -38.6% (active).

COC(=O)[C@]12CCC(C)(C)C[C@H]1C1=CC[C@@H]3[C@@]4(C)C/C(=C/c5cccnc5)C(=O)C(C)(C)[C@@H]4CC[C@@]3(C)[C@]1(C)CC2 was tested. Which growth did it give?
Its growth is -14% [100 µM] (active).

With CCc1cccc(Cl)c1 as the molecule, how does the growth read?
The growth was 98.1%.

With CC(C)C1=NOC(=O)C1=Cc1cn(-c2ccccc2)nc1-c1ccccc1 as the molecule, how does the growth read?
Its growth is 7.72% (active).

Cn1cc(-c2nnc(-c3ccccc3)s2)c2cc(Br)cnc21 was tested. Which growth did it give?
The growth was 83.4%.
